# Reference: PubChem BioAssay (NCI)
# Compounds without any hit were thinned out: in the full panel of roughly 83,000, 20% have a hit.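 Results are percent growth after 48 hours of single-concentration exposure. 100 means growth as in untreated cells, lower positive values show inhibition; negative values down to -100 show cell death.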 A number with no mark means an inactive call. Active and inactive are the calls of the source. The calls were made as follows: active = growth percent below 10; inactive = the rest.
# System: OVCAR-4 ovarian
# Assay: NCI-60 one-dose screen, 48 h (100 = growth as untreated, 0 = no growth, -100 = all killed)
# Details: 10 µM unless noted
row,Compound,growth
1,Cc1[nH]c(C(=O)Nc2ccc(C(N)=O)cc2OC(C)C)c(Cl)c1Cl,98.2%
2,Nc1nc(N)c2c(n1)NC(c1cccc(Nc3ccnc4cc(C(F)(F)F)ccc34)c1)CC(c1ccc(Cl)cc1)=N2 (centres undefined),60.1%
3,COC1=C(OC)C(=O)C(CCCCCCCCCCO)=C(C)C1=O,-13.7% (active)
4,O=C1c2c(c3c4cccnc4[nH]c3c3ccc4ccccc4c23)C(=O)N1O,53.8%
5,CCN1CCN(C(=O)[C@]23CC[C@@H](C)[C@H](C)[C@@H]2C2=CC[C@@H]4[C@@]5(C)C/C(=C/c6ccncc6)C(=O)C(C)(C)[C@@H]5CC[C@@]4(C)[C@]2(C)CC3)CC1,29.8%
6,C=CC(=O)Nc1ccc2ncnc(Nc3cccc(NS(=O)(=O)CCC)c3Cl)c2c1,66.8%
7,COc1ccccc1/C=C/C1=C(C)CCC(c2ccccc2OC)C1C (centres undefined),42.7%
8,CN(C)CCOc1nc2c3cc([N+](=O)[O-])ccc3nn2c2ccccc12,62.4%
9,COc1ccc(-c2nc(SCCC(C)C)nc(N/N=C(/C)c3ccc(N)cc3)c2C#N)cc1,101%
10,O=C(c1ccccc1)[C@@H](c1ccccc1)[C@]1(O)C(=O)Nc2ccccc21,98.7%
11,CCOC(=O)C1=C(c2ccccc2)N=C2SC=C(c3cccc([N+](=O)[O-])c3)N2C1c1ccc(O)cc1 (centres undefined),106%
12,Cn1nc(-c2ccc(Cl)cc2)nc2c(=O)n(C)c(=O)nc1-2,-99.7% (active)
13,COC1CC(O)C2=C(CC3C(/C(C)=C\CC=C(C)C)CCC3(C)O2)C1=O (centres undefined),113%
14,COc1cc(C(=O)/C=C/c2c(-c3cccs3)nc3sc(C)cn23)cc(OC)c1OC,14.3%
15,CSc1nc(N)c2c(n1)NC(c1ccccc1)C1CCc3ccccc3C1=N2 (centres undefined),41.6%
16,COC(=O)c1c(C)nc(C)c2c1C(=O)C(Br)=C(NCCCCO)C2=O,38.4%
17,COc1ccc(S(=O)(=O)Oc2ccc(-c3sc4cc(OS(=O)(=O)c5ccc(OC)cc5)ccc4c3C(=O)c3ccc(OCCN4CCCCC4)cc3)cc2)cc1,97.7%
18,C=C(c1ccc(C(=O)O)c(F)c1)c1cc2c(cc1C)C(C)(C)C=CC2(C)C,81.2%
19,COc1cc(C2=Nc3c(N)nc(N)nc3NC(c3cccc(Nc4ccnc5cc(C(F)(F)F)ccc45)c3)C2)cc(OC)c1OC (centres undefined),74.7%

# System: SK-OV-3 ovarian
# Assay: as above
# Details: 10 µM unless noted
row,Compound,growth
1,CN1CCN(CCCNC(=O)c2c3c(n4ccccc24)C(=O)c2ncccc2C3=O)CC1,28.6%
2,CN1CCN(CC(=O)N(C)c2ccc(N=C(c3ccccc3)c3c(O)[nH]c4ccc([N+](=O)[O-])cc34)cc2)CC1,14.4%
3,CCCCCCCCNc1ncnc2c1ncn2Cc1nnc2c3ccccc3c(Cl)nn12,4.2% (active)
4,CC/C(=C(/c1ccc(Cl)cc1)c1ccc(OCCCN(C)C)cc1)c1ccc(OC)cc1,102%
5,CCN(CC)CCCNC(=O)c1c2c(n3ccccc13)C(=O)c1ncccc1C2=O,-41.4% (active)
6,CCCn1cnc2c(c1=N)C(c1ccc(Cl)cc1)c1sc3c(F)cccc3c1O2 (centres undefined),102%
7,Cc1ccc(C23CCC(=O)N2CCc2cncn23)cc1 (centres undefined),92.8%
8,O=C(COc1ccc(/C=C2\Oc3ccccc3C2=O)cc1)Nc1nccs1,125%
9,Cc1c(C(=O)C(SC(=S)N2CCOCC2)SC(=S)N2CCOCC2)nnn1-c1ccc([N+](=O)[O-])cc1,93.3%
10,O=[N+]([O-])c1ccc(Oc2cccc3c(Oc4ccc([N+](=O)[O-])cc4[N+](=O)[O-])cccc23)c([N+](=O)[O-])c1,83.1%
11,CN(C)CCOc1ccc(/C(=C(/CCCCCCCCCC[P+](c2ccccc2)(c2ccccc2)c2ccccc2)c2ccccc2)c2ccccc2)cc1,-81% (active)
12,CC1(C)CC[C@]2(CO)CC[C@]3(C)C(=CC[C@@H]4[C@@]5(C)CCNCC(C)(C)[C@@H]5CC[C@]43C)[C@@H]2C1,95.4%
13,O=c1oc2ccccc2cc1-c1nn(-c2ccccc2)cc1/C=N/Nc1nc(-c2ccccc2)c(N=Nc2ccccc2)s1,82.8%
14,COc1cc(/C=C2\CN(S(=O)(=O)c3ccc(C)cc3)C/C(=C\c3cc(CN4CCCC4)c(O)c(OC)c3)C2=O)cc(CN2CCCC2)c1O,33.9%
15,Nc1ccc(Cl)c2c(=O)c3ccccc3[nH]c12,89.2%
16,COC(=O)c1sc(-c2ccc(C)cc2)cc1O,114%
17,CCOC(=O)CSc1nc2sc3c(c2c(=O)n1-c1ccccc1)CCCCC3,100%
18,O=C1NCCS(=O)(=O)/C1=C\C=C\c1cccc(C(F)(F)F)c1,85.8%
19,COc1cc(/C=C2\C(=O)N(CCOc3cc(O)c4c(=O)cc(-c5ccccc5)oc4c3)c3ccccc32)cc(OC)c1O,92.2%
20,CNC1=C([N+](=O)[O-])C(c2ccc(OC)cc2)C(C#N)=C(c2ccc[nH]2)O1 (centres undefined),102%

row,Compound,growth
1,COc1cccc2cc(N(C)c3ncnc4ccccc34)ccc12,33.9%
2,Cc1[nH]c(C(=O)Nc2ccc(C(N)=O)cc2OC(C)C)c(Cl)c1Cl,96.4%
3,Nc1nc(N)c2c(n1)NC(c1cccc(Nc3ccnc4cc(C(F)(F)F)ccc34)c1)CC(c1ccc(Cl)cc1)=N2 (centres undefined),64.9%
4,COC1=C(OC)C(=O)C(CCCCCCCCCCO)=C(C)C1=O,82.7%
5,O=C1c2c(c3c4cccnc4[nH]c3c3ccc4ccccc4c23)C(=O)N1O,75.5%
6,CCN1CCN(C(=O)[C@]23CC[C@@H](C)[C@H](C)[C@@H]2C2=CC[C@@H]4[C@@]5(C)C/C(=C/c6ccncc6)C(=O)C(C)(C)[C@@H]5CC[C@@]4(C)[C@]2(C)CC3)CC1,70.2%
7,C=CC(=O)Nc1ccc2ncnc(Nc3cccc(NS(=O)(=O)CCC)c3Cl)c2c1,19.6%
8,COc1ccccc1/C=C/C1=C(C)CCC(c2ccccc2OC)C1C (centres undefined),33.4%
9,CN(C)CCOc1nc2c3cc([N+](=O)[O-])ccc3nn2c2ccccc12,34.9%
10,COc1ccc(-c2nc(SCCC(C)C)nc(N/N=C(/C)c3ccc(N)cc3)c2C#N)cc1,89%
11,O=C(c1ccccc1)[C@@H](c1ccccc1)[C@]1(O)C(=O)Nc2ccccc21,84%
12,CCOC(=O)C1=C(c2ccccc2)N=C2SC=C(c3cccc([N+](=O)[O-])c3)N2C1c1ccc(O)cc1 (centres undefined),102%
13,Cn1nc(-c2ccc(Cl)cc2)nc2c(=O)n(C)c(=O)nc1-2,32.6%
14,COC1CC(O)C2=C(CC3C(/C(C)=C\CC=C(C)C)CCC3(C)O2)C1=O (centres undefined),107%
15,COc1cc(C(=O)/C=C/c2c(-c3cccs3)nc3sc(C)cn23)cc(OC)c1OC,12.4%
16,CSc1nc(N)c2c(n1)NC(c1ccccc1)C1CCc3ccccc3C1=N2 (centres undefined),85.8%
17,COC(=O)c1c(C)nc(C)c2c1C(=O)C(Br)=C(NCCCCO)C2=O,121%
18,COc1ccc(S(=O)(=O)Oc2ccc(-c3sc4cc(OS(=O)(=O)c5ccc(OC)cc5)ccc4c3C(=O)c3ccc(OCCN4CCCCC4)cc3)cc2)cc1,95.9%
19,C=C(c1ccc(C(=O)O)c(F)c1)c1cc2c(cc1C)C(C)(C)C=CC2(C)C,73%
20,COc1cc(C2=Nc3c(N)nc(N)nc3NC(c3cccc(Nc4ccnc5cc(C(F)(F)F)ccc45)c3)C2)cc(OC)c1OC (centres undefined),88.1%
